Bioassay records: PubChem BioAssay, The Scripps Research Institute Molecular Screening Center
An excerpt weighted towards active compounds, which were near 4.1% of everything screened.
DAX1 inh-1 – inhibits human nuclear receptor DAX1; P51843; HEK293 Gal4-DAX1 luciferase reporter, luminescence; inhibition, % at 6.75 µM; 340,000 compounds, 0.99% hits; AID 504766;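 active = inhibition above the mean over all tested compounds plus 3 SD, cut at about 4.2% in these data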;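 also: 0% = DAX1-transfected cells with DMSO and 100% = empty-vector control cells with DMSO; inhibition shows as a rise in luminescence from relieved DAX1 repression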
Target sequence (P51843 207-470 limits assumed): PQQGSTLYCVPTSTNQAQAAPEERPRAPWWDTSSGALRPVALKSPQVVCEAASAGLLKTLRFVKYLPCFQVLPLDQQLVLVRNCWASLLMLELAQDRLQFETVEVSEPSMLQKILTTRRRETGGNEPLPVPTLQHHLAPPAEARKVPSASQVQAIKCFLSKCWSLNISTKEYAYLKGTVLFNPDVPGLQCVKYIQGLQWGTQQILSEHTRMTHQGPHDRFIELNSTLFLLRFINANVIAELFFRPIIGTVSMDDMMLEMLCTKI
DAX1 inh-2 – inhibitors of DAX1 repression of SF-1 activated StAR promoter | inhibition, % at 6.8 µM | HEK293T StAR-luciferase reporter, SF-1/DAX-1 repression relief | 370,000 compounds, 1.1% hits;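 active = inhibition above the mean over all tested compounds plus 3 SD, cut at about 3.6% in these data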;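 also: 0% = DAX-1 cells with DMSO and 100% = cells lacking DAX-1 with DMSO; higher inhibition means more luminescence from relief of DAX-1 repression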
hgDAF-12 ag – hgDAF-12 agonism, primary luciferase screen; HEK293 GAL4-hgDAF12 UAS-luciferase reporter, agonist luminescence; normalized to butyrate control; activation, % at 6.8 µM; 370,000 compounds, 1.8% hits; AID 687014;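 active = activation above a cutoff set at the mean of all screened compounds plus 3 SD, cut at about 10% in these data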;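 also: 0% = DMSO wells and 100% = sodium butyrate wells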
ssDAF12 agonist – activates DAF-12 receptor from parasite S. stercoralis | HEK293 ssDAF-12/GRIP1 lit1-tk-luc reporter, luminescence; % of 3 µM dafachronic acid response | AID 652126 | 370,000 compounds, 1% hits | activation, % at 6.8 µM;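 active = activation above the mean over all tested compounds plus 3 SD, cut at about 0.9% in these data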;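 also: 0% = DMSO-only wells and 100% = 3 µM delta7-dafachronic acid wells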
hcDAF-12 act – activates DAF-12 receptor from parasite H. contortus. HEK293 hcDAF-12 lit1-tk-luc reporter, luminescence; 0% DMSO, 100% Δ7-dafachronic acid. activation, % at 6.8 µM. 370,000 compounds, 1.4% hits. AID 652067;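 active = activation above the mean of all tested compounds plus 3 SD, cut at about 5.5% in these data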;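 also: 100% = response to 3 µM Δ7-dafachronic acid high control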
The depositor's hits bear a star; . = no result given.

SMILES	DAX1 inh-1	DAX1 inh-2	hgDAF-12 ag	ssDAF12 agonist	hcDAF-12 act
CCCCN(CCCC)CCNC(=O)c1cn(CC)c2ccc(S(=O)(=O)N3CCCC3)cc2c1=O	1	4.5*	2	-1	1
O=C(CCSCCc1ccccn1)Nc1ccc(Br)cc1F	0	1	-2	2.0*	-1
C[n+]1ccccc1/C=C1\Sc2ccccc2N1CCO	2	0	-3	-1	0
CS(=O)(=O)NN1C(=O)c2ccccc2NC1c1ccccc1O (stereo unspecified)	0	0	2	-1	-1
O=C(Nc1nc2c(s1)CN(Cc1ccccc1)CC2)C1CCCC1	0	0	3	0	-1
COc1cc(C=O)ccc1OCCCOc1ccccc1[N+](=O)[O-]	1	0	6	1.0*	1
O=C(NC1CCCCCC1)C1CCN(S(=O)(=O)c2cccc3cccnc23)CC1	6.1*	-2	-1	0	-1
CCN(CC)S(=O)(=O)c1cc(C(=O)NC2CCCCC2)ccc1C	-1	2	11*	0	3
Cc1ccc(NC(=O)/C(C#N)=C(\N)C(Cl)(Cl)Cl)nc1	8.1*	.	.	.	.
CCCCCCCCS(=O)CCC(=O)O (stereo unspecified)	1	1	1	0	1
Cc1ccc(S(=O)(=O)N[C@H](C(=O)N2CCC(C(=O)N[C@@H](CC(=O)O)C(=O)O)CC2)C(C)C)cc1	8.8*	1	0	-1	0
O=C(C(c1ccccc1)c1ccccc1)N(Cc1ccco1)C1CCS(=O)(=O)C1 (stereo unspecified)	1	0	-4	-1	-2
O=[N+]([O-])c1nn(-c2ccc3c(c2)OCCO3)n(O)c1=NCc1ccccc1Cl	2	2	7	0	1
COc1ccc(OC)c(NC(=O)COC(=O)c2n[nH]c3ccccc23)c1	-1	0	0	-1	0
Cc1ccc(C(=O)N2CCN(c3ccc(NC(=O)c4cccnc4Cl)cc3)CC2)cc1	-2	-1	-1	-1	-3
COc1ccc(-n2c(Cc3cccn3C)nnc2SCC(=O)N2CCOCC2)cc1	0	0	0	-2	-1
CCc1ccc(NC(=O)COc2coc(CN3CCN(c4ccccc4)CC3)cc2=O)cc1	0	1	0	-1	1
CC1(C)CC(=O)/C(=N/Nc2ccc(Cl)cc2)CO1	4.5*	3	11*	-1	1
COc1ccc(/C(O)=C2/C(=O)C(=O)N(c3ccccn3)C2c2ccc(C(C)C)cc2)cc1 (stereo unspecified)	1	2	13*	1	4
Cc1nn(C(=O)CNC(=O)c2ccccc2)c(C)c1C	1	2	-1	-1	-1
COc1ccccc1C(=O)NCc1nnc(SCC(=O)Nc2nccs2)n1C	8.3*	0	-1	-1	3
COc1cc(/C=C2/C(=N)N3N=C(CC(=O)N4CCOCC4)SC3=NC2=O)ccc1OC(C)c1ccccc1 (stereo unspecified)	0	1	1	2.2*	-1
O=C(Nc1nccs1)c1cc2c(s1)-c1ccccc1OC2	2	3	10*	0	5
O=C(CSc1nc2cc(Cl)ccc2s1)c1cc2ccccc2o1	0	1	3	3.4*	2
Cc1cccc2c(=O)c(C(=O)NCCc3ccccc3)c[nH]c12	-1	0	0	-1	0
SMILES	DAX1 inh-1	DAX1 inh-2	hgDAF-12 ag	ssDAF12 agonist	hcDAF-12 act
CC(C)Cc1ccc(C(C)C(=O)OCC(=O)c2c[nH]c3ccccc23)cc1 (stereo unspecified)	3	0	-2	0	1
O=C(CSc1nnc(NC(=O)c2ccccc2F)s1)NCC1CCCO1 (stereo unspecified)	0	3.8*	7	-1	5
c1ccc(C2=NC(c3ccccc3)CC2)cc1 (stereo unspecified)	1	0	5	0	0
COc1ccc(S(=O)(=O)NC(=O)C2(C)CCN2C(=O)CC2CCCC2)cc1 (stereo unspecified)	.	0	3	-2	0
C[C@H](CO)N1C[C@H](C)[C@@H](CN(C)C(=O)Nc2ccccc2F)Oc2ncc(Br)cc2C1=O	0	-1	3	-2	-1
COc1ccccc1C(CNC(=O)c1oc2ccccc2c1C)N1CCCC1 (stereo unspecified)	1	1	2	-1	0
CCc1ccc(C2C3=C(CCCC3=O)OC3=C2C(=O)CCC3)cc1	-1	0	1	-1	-1
O=C(NC(=Nc1nc2ccccc2o1)NC(=O)c1ccccc1)c1ccccc1	2	0	3	-1	1
C/C(=N/NC(=O)c1ccc(Br)o1)c1cccs1	1	3.7*	7	0	1
C=CCn1c(SCC(=O)N2CCCC2)nc2c([nH]c3ccccc32)c1=O	0	1	1	1.0*	6.3*
O=C1CCC(=O)c2oc3ccccc3c2N1	-1	0	1	-1	-1
CCOC(=O)[C@]12CCCCC/C=C\1N(Cc1ccc(OC)cc1)C(=O)[C@H]2CC(=O)NCc1cccc2ccccc12	.	0	0	-1	-1
CSCCC(NC(N)=O)C(=O)Nc1ccc2ccccc2c1 (stereo unspecified)	1	0	0	-2	-1
OCCNc1nc(-c2ccccc2)c2cc(Cl)ccc2n1	0	0	-1	-1	-1
Cc1nn(-c2ccccc2)c2sc(C(=O)N3CCOCC3)cc12	2	2	9	1.3*	6.5*
COc1ccc(N=Cc2nc(-c3ccccc3)oc2OC(C)=O)cc1	0	1	-1	-1	0
COc1ccc(C2N(c3ccc(F)cc3)C(=O)C3CCCN32)cc1 (stereo unspecified)	5.2*	1	4	-1	0
O=c1cc(-c2ccco2)oc2ccc(Cl)cc12	0	0	0	-1	-1
CC1CCC(NC(=O)C2c3ccccc3C(=O)N2CCCN2CCOCC2)CC1 (stereo unspecified)	4.7*	-1	-2	1.0*	-1
Cc1cccc(-c2nnc(NC(=O)c3cccs3)s2)c1	4.3*	0	-1	-1	-1
O=C(Cc1c[nH]c2ccccc12)OCC(=O)c1ccccc1	1	0	3	1.2*	3
Cc1[nH]n(-c2ccccc2)c(=O)c1/C=N/O	0	0	-2	-1	0
O=C(NCc1ccccc1)[C@H]1CCCN1C(=O)[C@H]1CCCN1C(=O)c1ccc(OC(F)(F)F)cc1	.	0	-1	-2	-1
Cc1ccc(C(=O)NCCC(=O)N2CCCC2)cc1	6.1*	1	13*	1	5
O=C(Nc1ccc2ccccc2c1)c1ccc2[nH]c(=O)c(=O)[nH]c2c1	1	1	2	0	6.1*
Cn1c(NC(=O)/C=C\c2ccccc2)cc(=O)n(C)c1=O	4.6*	1	9	1.1*	5
CCn1nccc1NC(=O)c1csc([C@@H]2O[C@H](CO)[C@H](O)[C@H](O)[C@H]2O)n1	.	-1	3	0	0
